Where “and” joins values, the source holds several entries; their conditions need not be identical. Equal entries are not always repeated. This is part of a sample that, as a whole, favours compounds with a hit. Of some 83,000 tested, about 20% had one in any assay.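 Cells were grown in 96-well plates and exposed to the test compound at a single concentration for 48 hours; results are reported as percent growth, with values below 10 considered active.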 Unmarked numbers belong to inactive results. Calls of active or inactive are those of the source.
Tested on: M14 melanoma
Assay: NCI-60 one-dose screen, 48 h (100 = growth as untreated, 0 = no growth, -100 = all killed)
Conditions: 1 µM
Method: Growth inhibition of the M14 human tumor cell line is measured as a screen for anti-cancer activity. Cells are grown in 96 well plates and exposed to the test compound for 48 hours. Compounds are tested at a single concentration, which is 10^-5 M for most compounds. The reported endpoint is percent growth (GI% or GIPRCNT), where numbers from 0 - 100% represent growth inhibition, and numbers from -100% - 0 represent cell death. For example, a value of 40 represents 60% growth inhibition. A value of 0 means no net growth occurred over the course of the experiment. A value of -40 indicates 40% of cells at the beginning of the experiment died by the end of the experiment. A value of -100 means all cells are dead at the end of the experiment.
NCI-60 Human Tumor Cell Lines Screen was performed using the standard one-dose NCI protocol, which is described in more detail at https://dtp.cancer.gov/discovery_development/nci-60/default.htm.
Compounds with GIPRCNT values below 10 were considered active. Activity score was based on GIPRCNT using the following formula: […]
Score is 0 for GIPRCNT values of 100 or above, 50 for GIPRCNT values of 0, and 100 for GIPRCNT values of -100.

Row | Structure (SMILES) | growth
1 | CC/C(=C(/c1ccc(O)cc1)c1ccc(OCCN(C)C(=O)COCCOCCNC(=O)c2ccc3c(c2)CN([C@@H]2CCC(=O)NC2=O)C3=O)cc1)c1ccccc1 | 89.9%

Same assay, conditions: 10 µM

Row | Structure (SMILES) | growth
2 | CC/C(=C(/c1ccc(O)cc1)c1ccc(OCCN(C)C(=O)COCCOCCNC(=O)c2ccc3c(c2)CN([C@@H]2CCC(=O)NC2=O)C3=O)cc1)c1ccccc1 | 92%

Same assay, conditions: 10 µM unless noted

Row | Structure (SMILES) | growth
3 | Nc1cc(-c2c[nH]c3ccc(F)cc23)nc2cc(-c3c[nH]c4ccccc34)nn12 | -23.1% (active)
4 | CN(CCSSCCN1CCOCC1)C(=O)Oc1cc2c(c3ccccc13)[C@H](CCl)CN2C(=O)c1cc2cc(OCCCN3CCC3)ccc2[nH]1 | -72.5% (active)
5 | Clc1ccc(Nc2nnc(-c3c[nH]c4ccccc34)o2)cc1 | 80.9%
6 | COc1ccc(N=Nc2c(N)nn3c(-c4cc5ccccc5oc4=O)ccnc23)cc1 | 59.5%
7 | CCCCCCCCCCCCCCCCCC(=O)Nc1ccc(OC)cc1 | 105%
8 | Cn1cc(-c2cc(N)n3nc(-c4c[nH]c5ccccc45)cc3n2)c2cc(Cl)ccc21 | -75.5% (active)
9 | Cc1cn(-c2cc(NC(=O)c3ccc(C)c(-n4cc(-c5cnc6cccnn56)nn4)c3)cc(C(F)(F)F)c2)cn1 | 21.5%
10 | NS(=O)(=O)c1cccc(Nc2nc(SCC(=O)c3ccc(F)cc3)nc3ccccc23)c1 | 23.3%
11 | N#C/C(=C/c1ccc([N+](=O)[O-])cc1)c1nnc(NC(=O)c2ccc(-n3c(=O)[nH]c4ccccc4c3=O)cc2)s1 | 120%
12 | COc1cc(/C=C/C(=O)c2ccc(S(=O)(=O)NCCNc3nc(N(C)C)nc(N4CCOCC4)n3)cc2)cc(OC)c1OC | -54.7% (active)
13 | Cc1cc(Cl)ccc1NC(=O)Nc1ccc(-c2ccc3c(c2)NC(=O)/C3=C\c2ccc[nH]2)cc1 | 108%
14 | FC(F)(F)c1cc2c(Cl)ncnc2n1CCN1CCOCC1 | 44.9%
15 | COC(=O)c1cc(C(=O)CBr)n2c1ccc1c3ccccc3ccc12 | 69.5%
16 | O=Cc1cncc(-c2ccc3ncnc(N4CCc5cc(F)c(Cl)cc54)c3c2)c1 | 48.6%
17 | COc1ccc(C(=O)c2cc(C(C)=O)c3c(C)cc(C)cn23)cc1 | 84.9%
18 | Oc1ccc(Cl)c(Nc2ncnc3c2cnn3CC(Cl)c2ccc(Br)cc2)c1 (stereo not given) | 65.4%
19 | O=C(N/N=C/c1ccc(Cl)o1)c1[nH]c2ccc(Br)cc2c1-c1ccccc1 | -3.48% (active)
20 | O=C(c1ccc(Cl)cc1)C1[C@H](c2ccccc2Cl)[C@@H](c2ccccc2)NC12C(=O)Nc1ccc(Br)cc12 (stereo not given in full) | -88.5% (active)
21 | CNc1nc2ccccc2n2c(-c3ccc(O)c(O)c3)cnc12 | -1% (active)

Row | Structure (SMILES) | growth
22 | COc1ccc(N=Nc2c(N)nn3c(-c4ccc(OC)c(OC)c4)ccnc23)cc1 | 62.5%
23 | COc1ccc(S(=O)(=O)Nc2ccc(-c3ccc4c(c3)NC(=O)/C4=C\c3ccc[nH]3)cc2)cc1OC | 0.851% (active)
24 | O=C(Cc1c(-c2cccc([N+](=O)[O-])c2)n(-c2ncnc3c2c(-c2ccccc2)c(-c2ccccc2)n3Cc2ccccc2)[nH]c1=O)c1ccc(Cl)c(Cl)c1 | 32.6%
25 | Clc1ccc(-c2nc3c4c(-c5ccccc5)c(-c5ccccc5)n(Cc5ccccc5)c4ncn3n2)cc1 | 15.4%
26 | Cc1cccc(C)c1Nc1nnc(-c2c[nH]c3ccccc23)o1 | 102%
27 | CC(=O)Nc1cccc(-n2c(COc3ccc(I)cc3)nc3ccccc32)c1 | 102% and 115%
28 | COc1c(F)ccc(C(=O)Nc2ccc3nc(NC(=O)C4CCCN(S(=O)(=O)c5ccc(C(C)(C)C)cc5)C4)sc3c2)c1F (stereo not given) | 87.6%
29 | Cc1ccc(Cl)cc1NC(=O)Nc1nc2ccc([N+](=O)[O-])cc2s1 | -33.5% (active)
30 | COC(=O)c1cccc(Oc2ccc(NC(=O)Nc3cc(C(F)(F)F)ccc3F)cc2)c1 | 84.9%
31 | COc1cc(C2CC(c3cc(OC)c(OC)c(OC)c3)=Nc3c(N)nc(N)nc3N2)ccc1Oc1nc(Nc2ccc(F)cc2)nc(N(C)C)n1 (stereo not given) | 66.5%
32 | FC(F)(F)CN1CCN(CCn2c(C(F)(F)F)cc3c(Cl)ncnc32)CC1 | -66.7% (active)
33 | CCCCCCCCc1cccc(CC(=O)Nc2ccc(C)cc2C(=O)O)c1 | 62.9% [25 µM]
34 | Cn1cc(-c2cc(N)n3nc(-c4c[nH]c5ccc(Cl)cc45)cc3n2)c2cccnc21 | -90.5% (active)
35 | N#CC1=C(c2cccs2)Nc2c(c(-c3ccccc3)nn2-c2ccccc2)C12C(=O)Nc1ccccc12 (stereo not given) | 14.6%
36 | CC[C@]12C=CCN3CC[C@]4(C(=C(C(=O)OC)C1)Nc1cc(OC)c([C@@H]5[C@H]6O[C@H]6[C@@]6(CC)CC(C(=O)OC)=C7Nc8cc(OC)ccc8[C@@]78CCN5[C@@H]68)cc14)[C@@H]32 | 60.2%
37 | COc1ccc(C2=NN(C(=O)[C@H]3[C@@H](c4ccco4)c4sc(=O)[nH]c4S[C@@H]3C)C(c3ccc4ccccc4c3)C2)cc1 (stereo not given in full) | 24.1%
38 | CC(=O)Nc1ccc(S(=O)(=O)Nc2ccc(-c3ccc4c(c3)NC(=O)/C4=C\c3ccc[nH]3)cc2)cc1 | 100%
39 | O=CNc1cccc(-n2cnc3cc(-c4ccc(O)cc4)ccc32)c1 | 57.2%
40 | CC1=C(C(=O)Nc2ccccc2)C(c2ccc3ccccc3c2)n2c(nc3ccccc32)N1 (stereo not given) | 66.6%

Reference: PubChem BioAssay (NCI)
